Screens deposited in PubChem by National Center for Advancing Translational Sciences (NCATS).
An excerpt weighted towards active compounds, which were near 2.1% of everything screened.
FUS suppressor: qHTS for Suppressors of FUS Proteinopathy: Primary screen using FUS-linked yeast assay. S. cerevisiae FUS-expressing, growth rescue, OD600, 24 h. Potency, µM (doses to about 76.6 µM), hits mostly activators. hit rate 0.24% among 390,000. AID 1347120, 2019;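 further: plate controls were DMSO vehicle for no effect and reference control for full effect; nearly all actives have a fitted effect of over 55% in size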
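Cultures pregrown in 2.5% raffinose medium are shifted to minimal medium containing 2% galactose to express toxic FUS. Compounds are tested at several concentrations. After 24hr at 30C, growth is quantified at 600 nm absorbance.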
Abeta yeast res: qHTS for compounds that reverse cellular toxicity of Amyloid beta (A-beta) peptide in yeast: Primary Screen | Potency, µM (doses to about 46.1 µM), most hits filed as activators | hit rate 0.063% among 410,000 | AID 1347071, 2019 | yeast expressing A-beta42, growth rescue, OD600, 48 h; response scale: 0% DMSO, 100% iron-clioquinol control; further: nearly all actives have a fitted effect of over 55% in size
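Yeast growth medium received pinned compounds, then yeast cells expressing toxic A-beta were added; plates incubated at 30 C for 48 hr. Growth read as absorbance at 600 nm, normalized to DMSO and equimolar FeCl3 plus clioquinol controls.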
TDP43 rescue: qHTS of TDP-43 Inhibitors | TDP-43 expressing yeast growth rescue, BacTiter-Glo, 24 h | Potency, µM (doses to about 46.1 µM), for inactives: top-dose growth rescue (activation), usual class: activators | hit rate 1.8% among 410,000 | AID 652104, 2013; further: % of control where 0% means no effect; nearly all actives have a fitted effect of over 50% in size
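Yeast expressing TDP-43 (pregrown in raffinose, seeded at OD600=0.02 in galactose medium) exposed to compounds 24 hr at 30 deg C. Growth read by BacTiter-Glo luminescence; rescue of toxicity appears as increased signal.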
aSyn rescue: qHTS of alpha-syn Inhibitors; Yeast expressing alpha-synuclein, growth rescue, BacTiter-Glo, 24 h; Potency, µM (doses to about 46.1 µM), without a hit: at the top dose growth rescue (activation), hits mostly activators; hit rate 0.14% among 370,000; further: % of control where 0% means no effect; nearly all actives have a fitted effect of over 65% in size
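Readout is rescue of growth in alpha-synuclein-expressing yeast, so inhibitors of toxicity appear as activators. Growth after 24 hr at 30 deg C in galactose medium is quantified by luminescence.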
Numbers without * were called inactive; i = inactive; ? = inconclusive; . = no result given; [ ] = another dose, or the depositor's remark. The call rests on the fitted dose curve; in most records, active means well fitted curve in the direction sought with a large enough effect; inconclusive means small, poorly fitted or top-dose-only effect, or another doubt; inactive means no such curve, though single readings can be large; an effect the other way counts as inactive or inconclusive. Potency means the concentration at half of the fitted maximal effect.

SMILES | FUS suppressor | Abeta yeast res | TDP43 rescue | aSyn rescue
CCOc1cc(/C=C2/C(=O)ON=C2C)ccc1O | i | ? | 17.8µM* | 4.5%
O=C(Nc1ccccc1-c1ccccc1)C(c1ccccc1)c1ccccc1 | . | i | 19.9% | 11.6%
O=C(Nc1nc(-c2ccccn2)cs1)c1ccco1 | i | ? | -8.3% | 17.8µM*
O=c1c2ccc([N+](=O)[O-])cc2ncn1CCOc1ccccc1 | i | i | 23.0%[9.22 µM] | 3.2%
Nn1cnc2c(c1=O)C1(CCCCC1)Cc1ccccc1-2 | . | i | 10µM* | 0.0%
Cc1nnc2c3ccccc3nc(N3CCN(c4cccc(Cl)c4)CC3)n12 | i | i | 25.1µM* | .
O=C(COc1ccc(F)cc1Cl)Nc1cccc(S(=O)(=O)N2CCCC2)c1 | i | i | 35.5µM* | -2.0%
CN(CC(=O)Nc1ccc(Cl)cc1)C(=O)c1sccc1-c1ccccc1 | i | ? | 22.4µM* | 3.7%
C=C1CC(COc2cc(=O)oc3ccccc23)(c2ccccc2)OC1=O (centres undefined) | . | i | 7.3% | 17.7%
O=C(Nc1ccccc1Sc1ccccc1)c1cnn2c1NC(=C1CC1)C=C2C(F)F | . | . | . | -4.1%
NS(=O)(=O)c1ccc(N=Nc2ccc(O)c3ncccc23)cc1 | i | i | ? | -22.5%
COc1ccc(C2=Nc3ccccc3NC(=O)C2N(Cc2ccccc2)C(=O)C2=NNC(=O)CC2)cc1 (centres undefined) | ? | i | 10.6% | 1.3%
Nc1ccc2nc(SCc3ccccc3F)sc2c1 | i | i | 12.6µM* | 29.4%
CCOc1ccccc1NC(=O)CSc1nccn1-c1cccc(C)c1 | i | i | 17.8µM* | 13.6%
c1ccc2cc(Sc3ncnc4c3oc3ccccc34)ccc2c1 | i | i | 3.0% | -1.8%
Cc1cc(C(=O)N2CCC2(C)C(=O)NCC(C)(C)C)nn1C (centres undefined) | i | i | 8.0% | -0.4%
Cc1cccc(NC(=O)CN(CC2CCCO2)C(=O)c2cc(S(=O)(=O)N(C)C)ccc2F)c1C (centres undefined) | i | i | 1.0% | -0.4%
O=S(=O)(NCC(c1cccs1)S(=O)(=O)c1ccccc1)c1ccc(F)cc1 (centres undefined) | i | i | 3.55µM* | .
O=C1CCCc2c1[nH]c1ccccc21 | i | i | 21.4% | -0.3%
Cc1cc(C)c2nc(NC(=O)c3ccc(S(=O)(=O)N4CCCC4)cc3)sc2c1 | i | i | 2.4% | 1.0%
Nc1ccccc1C(=O)Nc1cccc2ccccc12 | i | i | 14.1µM* | -3.3%
CCc1sc(C(=O)NCc2ccco2)cc1C | i | i | 23.9% | 5.2%
Cc1ccc(-c2noc(CSc3nnc(C)n3-c3ccc(C)cc3)n2)cc1 | ? | i | 0.0% | .
Cc1cc(C(=O)CN2C(=O)c3ccccc3S2(=O)=O)c(C)n1-c1ccccc1 | ? | i | ? | 21.2%
CC1=C(C(N)=O)C(c2ccc(C)cc2)n2nc(SCc3ccccc3)nc2N1 (centres undefined) | i | i | -1.2% | .
SMILES | FUS suppressor | Abeta yeast res | TDP43 rescue | aSyn rescue
CNC(=O)c1ccccc1Nc1ccc(SC(F)F)cc1 | i | i | 22.4µM* | -29.4%
CCOC(=O)/C=C1\SCC(=O)N1CCOc1cccc(Br)c1 | i | i | 15.8µM* | 0.2%
Cc1ccc(S(=O)(=O)NC2c3cccc4cccc(c34)C2Sc2ncccn2)cc1 (centres undefined) | . | i | 15.8µM* | 2.2%
COc1ccc(NC(=O)C(C2CC2)n2c(=O)c(-c3cc4ccccc4[nH]3)nc3ccccc32)cc1 (centres undefined) | ? | i | 14.8% | 14.1µM*
O=C(NNc1nc2ccccc2s1)c1ccc(F)cc1 | . | i | ? | -5.1%
CCC[C@H]1[C@@H](OC(=O)NCCc2c[nH]c3ccccc23)CC[C@@]23CCCN2C(=O)CCC[C@@H]13 | i | . | . | .
O=C1CCC(CNc2ccccc2)N1c1ccccc1 (centres undefined) | i | . | . | .
Cc1ccc(C)c(OC2=NS(=O)(=O)c3ccccc32)c1 | i | i | 7.8% | 0.6%
COC(=O)c1sccc1Oc1c(Cl)cccc1[N+](=O)[O-] | i | i | 20µM* | 2.4%
CC(C)c1cc(-c2nc(-c3ccc(Br)cc3)no2)n[nH]1 | i | i | ? | .
CCc1ccccc1OCC(=O)Nc1ccc(F)c(S(=O)(=O)N2CCOCC2)c1 | i | i | 15.8µM* | 7.0%
COc1ccc(-c2noc(C3CCCN(C(=O)Nc4ccc(C)c(F)c4)C3)n2)cc1 (centres undefined) | i | . | . | .
Nc1nc2ccccc2cc1C(=O)NCCCCc1ccccc1 | i | ? | 28.2µM* | -40.2%
O=C(c1ccc2c(=O)n3c(nc2c1)CCCCC3)N1CCN(c2cccc(Cl)c2)CC1 | ? | i | 35.5µM* | 0.8%
O=C(c1ccccc1F)N1CCN(S(=O)(=O)c2ccc3ccccc3c2)CC1 | i | i | 35.5µM* | 1.7%
Cc1ccc(-c2ccccc2)n1-c1cccc(C(=O)O)c1 | i | i | 35.5µM* | -11.0%
O=C(OCc1ccccc1)C1CCCN1C(=O)c1ccccc1[N+](=O)[O-] (centres undefined) | i | i | -3.4% | 3.9%
OC(c1ccc(F)c(F)c1)c1nc(-c2cccs2)cs1 (centres undefined) | i | i | 22.4µM* | -0.4%
O=C(CS(=O)(=O)c1cccc2nsnc12)N1CCN(c2cccc(C(F)(F)F)c2)CC1 | i | i | 20µM* | 14.5%
CCN(CC)C(=O)OCc1c(-c2cccc(OC)c2)ncc2ccccc12 | i | i | 11.2µM* | -13.7%
Cc1ccc(N(Cc2ccccc2)C(=O)c2cccc(S(=O)(=O)N3CC(C)OC(C)C3)c2)cc1 (centres undefined) | 28.2µM* | i | -31.2% | -19.6%
CCCCNC(=O)C1(C(=O)c2ccc(OC)cc2)CC(c2ccccn2)=NO1 (centres undefined) | i | . | . | .
C=CCNC(=O)CN(C(=O)Cc1ccc(Cl)nc1)c1cccc(Br)c1 | i | . | . | .
Cc1c(C2(O)CCCCC2)[nH]c2cc(C(F)(F)F)ccc12 | i | i | 6.31µM* | -15.9%
O=C(c1ccc(F)cc1F)N1CCN(S(=O)(=O)c2ccc3c(c2)OCCO3)CC1 | . | i | 12.6µM* | 7.8%
O=C(CSCc1ccccc1)N=Nc1c(O)[nH]c2ccccc12 | . | i | -0.6% | 0.1%
CCN(CC)/[N+]([O-])=N/Oc1ccc([N+](=O)[O-])cc1[N+](=O)[O-] | . | . | . | -73.0%
